The whole screen tested about 1,900 compounds, of which about 40 (2%) showed an effect of 50% or more. This excerpt belongs to a sample that is enriched for strong results.
These compounds were tested against human SGLT1 (hSGLT1) (human, UniProt P13866) (assay: primary screen, percent of control activity; higher = less effect of the substance). Details: 50 µM.
Parameters: single well
Method: Two days before the assay, CHO‐wild type and CHO‐hSGLT1 cells were seeded in maintenance medium at 25 000 cells/well in clear‐bottom black 96‐well cell culture plates. Before the assay, cells were washed 3 times with 150 μL/well D‐glucose free DMEM with 0.3% (w/v) BSA. Library compounds at 50 μmol/L (singlicate) prepared in D‐glucose free DMEM with 160 μmol/L 1‐NBD‐glucose and 0.3% (w/v) BSA and negative controls (triplicate) were added at 100 μL/well and placed in a humidified incubator at 37°C with 5% CO2 for 90 minutes. Next, cells were washed 3 times with DMEM with 0.3% (w/v) BSA (150 μL/well). Care was taken to remove all medium after the last wash. Finally, 1‐NBD‐glucose was extracted from the cells by adding 10 μL/well isopropanol and orbital shaking for 5 minutes at 600 rpm, followed by incubation in the dark for 30 minutes. Fluorescence was measured on a Tecan Infinite M200 Microplate Reader (Tecan, Männedorf, Switzerland) with excitation at 445 nm and emission at 525 nm. The amount of 1‐NBD‐glucose taken up by the CHO‐wild type or CHO‐hSGLT1 cells in the presence or absence of test compounds was interpolated from 1‐NBD‐glucose calibration standards. The background uptake by CHO‐wild type was subtracted from the uptake by CHO‐hSGLT1. Background corrected uptake with test compound was expressed as a percentage of corrected uptake without test compound.

Sequence of human SGLT1 (hSGLT1) (P13866 whole entry, looked up): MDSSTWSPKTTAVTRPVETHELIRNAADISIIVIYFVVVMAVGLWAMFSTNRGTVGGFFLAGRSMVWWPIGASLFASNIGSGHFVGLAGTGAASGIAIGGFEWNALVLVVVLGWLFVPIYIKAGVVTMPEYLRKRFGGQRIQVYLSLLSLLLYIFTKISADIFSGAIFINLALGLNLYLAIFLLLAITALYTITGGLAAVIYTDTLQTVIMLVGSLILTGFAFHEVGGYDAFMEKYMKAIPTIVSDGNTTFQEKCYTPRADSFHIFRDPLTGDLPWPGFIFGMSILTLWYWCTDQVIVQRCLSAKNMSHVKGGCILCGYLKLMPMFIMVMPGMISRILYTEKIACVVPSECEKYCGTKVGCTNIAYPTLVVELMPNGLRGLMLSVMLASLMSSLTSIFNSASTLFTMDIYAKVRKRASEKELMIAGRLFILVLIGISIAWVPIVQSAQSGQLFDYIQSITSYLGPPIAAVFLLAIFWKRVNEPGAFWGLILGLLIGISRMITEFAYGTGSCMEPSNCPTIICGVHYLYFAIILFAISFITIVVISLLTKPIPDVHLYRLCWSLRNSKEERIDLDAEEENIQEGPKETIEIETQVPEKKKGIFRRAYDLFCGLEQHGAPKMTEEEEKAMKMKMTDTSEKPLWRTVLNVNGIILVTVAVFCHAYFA

SMILES	NORMALIZED SGLT1 ACTIVITY (%)
COC(=O)[C@]1(C)CCC[C@]2(C)c3ccc(C(C)C)cc3C(=O)CC12 (some centres unmarked)	89%
O=C1CN(/N=C/c2ccc([N+](=O)[O-])o2)C(=O)N1	159%
Cl.OC(CCN1CCCC1)(c1ccccc1)C1CCCCC1 (centres unmarked)	45%
CCCCC1=NC2(CCCC2)C(=O)N1Cc1ccc(-c2ccccc2-c2nnn[nH]2)cc1	117%
CCCCN1CCCCC1C(=O)Nc1c(C)cccc1C.Cl (centres unmarked)	42%
C=C[C@H]1CN2CC[C@H]1C[C@H]2[C@H](O)c1ccnc2ccccc12	77%
COC(=O)[C@@]1(C)CCC[C@]2(C)c3ccc(O)c(C(C)C)c3CCC12 (some centres unmarked)	138%
C=C1C(C2(C)C=CC(=O)C(C)(C)C2CC(=O)OC)CC[C@@]2(C)[C@H](c3ccoc3)OC(=O)C3OC132 (some centres unmarked)	86%
COc1cc(S(C)=O)ccc1-c1nc2cccnc2[nH]1 (centres unmarked)	237%
Oc1c(Cl)cc(Cl)c(Cl)c1Cc1c(O)c(Cl)cc(Cl)c1Cl	-43%
CC(=O)[O][Hg][c]1ccccc1	4%
CC(=O)O[C@H]1CC[C@@]2(C)C(C[C@@H](OC(C)=O)[C@@]3(C)C4=CC(=O)O[C@@H](c5ccoc5)[C@]4(C)CCC23)C1(C)C (some centres unmarked)	358%
O=C1C=CC(=C(c2ccc(O)cc2)c2ccc(O)cc2)C=C1	78%
NS(=O)(=O)c1cc2c(cc1C(F)(F)F)NC(Cc1ccccc1)NS2(=O)=O (centres unmarked)	125%
COc1c2ccoc2cc2oc(C)cc(=O)c12	165%
COc1ccc(-c2cc(=O)c3c(O)cc(O[C@H]4O[C@H](CO[C@@H]5O[C@@H](C)[C@H](O)[C@@H](O)[C@H]5O)[C@@H](O)[C@H](O)[C@H]4O)cc3o2)cc1	121%
CC(=O)O[C@@](C)(CCC=C(C)C)C1CC=C(C)CC1 (some centres unmarked)	112%
CO/N=C1\CN(c2nc3c(cc2F)c(=O)c(C(=O)O)cn3C2CC2)CC1CN.CS(=O)(=O)O (centres unmarked)	157%
CCN(CC)CC(=O)Nc1c(C)cccc1C.Cl	72%
CCCCCCCCCCCCCCCCOP(=O)([O-])OCC[N+](C)(C)C	79%
Oc1c(I)cc(I)c2cccnc12	97%
Cc1ccc(O)c(C(CCN(C(C)C)C(C)C)c2ccccc2)c1.O=C(O)C(O)C(O)C(=O)O (centres unmarked)	78%
O=C(Cn1ccnc1[N+](=O)[O-])NCCO	119%
COc1cc2c(cc1OC)C1C(=O)c3c(O)cc4c(c3OC1CO2)C=CC(C)(C)O4 (centres unmarked)	283%
CCOP(=S)(OCC)SCSCC	47%

SMILES	NORMALIZED SGLT1 ACTIVITY (%)
COc1ccc2c(c1)OC/C(=C\c1ccc(OC)c(O)c1)C2=O	140%
COC(=O)CC1C(C)(C)C(OC(C)=O)[C@@H]2[C@@H](OC(C)=O)[C@]34O[C@@]2(O)[C@]1(C)C3CC[C@]1(C)C4=CC(=O)O[C@H]1c1ccoc1 (some centres unmarked)	94%
Cc1ccsc1/C=C/C1=NCCCN1C.O=C(O)CC(O)(CC(=O)O)C(=O)O	91%
CN(C)c1ccc(C(=C2C=CC(=[N+](C)C)C=C2)c2ccc(N(C)C)cc2)cc1.[Cl-]	43%
CCCCCc1c2c(cc(O)c1C(=O)O)OC(=O)c1c(cc(OC)cc1C(=O)CCCC)O2	152%
CC(NCCC(c1ccccc1)c1ccccc1)c1ccccc1.Cl (centres unmarked)	48%
C[C@@H]1CC[C@@]2(NC1)O[C@H]1C[C@H]3C4CC=C5C[C@@H](O)CC[C@]5(C)C4CC[C@]3(C)C1[C@@H]2C (some centres unmarked)	109%
COc1ccc(CCC(=O)c2c(O)cc(O[C@@H]3O[C@H](CO)C(O)[C@H](O)C3O[C@@H]3O[C@@H](C)[C@H](O)[C@@H](O)[C@H]3O)cc2O)cc1O (some centres unmarked)	143%
CC[C@@H](CO)NCCN[C@@H](CC)CO.Cl.Cl	90%
CCS(=O)(=O)CCn1c([N+](=O)[O-])cnc1C	123%
CC(=O)OCC1=C(C(=O)[O-])N2C(=O)[C@@H](NC(=O)Cc3cccs3)[C@H]2SC1.[Na+]	140%
COc1ccc(C(c2ccc(OC)cc2)C(Cl)(Cl)Cl)cc1	42%
CC(C)=CCCC1(C)C=Cc2c(O)c3c(c(CC=C(C)C)c2O1)OC12C(=CC4CC1C(C)(C)OC2(C/C=C(/C)C(=O)O)C4O)C3=O (centres unmarked)	174%
CN1CCc2c(c3ccccc3n2Cc2ccccc2)C1.O=S(=O)(O)c1cccc2c(S(=O)(=O)O)cccc12	69%
Nc1ccn(C2O[C@H](CO)[C@@H](O)[C@H]2O)c(=O)n1 (some centres unmarked)	107%
Cl.N=C(N)NC(=N)Nc1ccccc1	136%
C[C@@H]1[C@H]2[C@H](O[C@@H]3O[C@H](CO)[C@@H](O)[C@H](O)[C@H]3O)OC=C(C(=O)O)[C@H]2C[C@@H]1O	123%
NC(Cc1c[nH]cn1)C(=O)Nc1ccc2ccccc2c1 (centres unmarked)	153%
N[C@H](C(=O)O)[C@@H]1CC(Cl)=NO1	89%
Cl.Nc1c(Br)cc(Br)cc1CNC1CCC(O)CC1 (centres unmarked)	99%
O=C(O[C@@H]1Cc2c(O)cc(O)cc2O[C@@H]1c1cc(O)c(O)c(O)c1-c1c([C@H]2Oc3cc(O)cc(O)c3C[C@H]2OC(=O)c2cc(O)c(O)c(O)c2)cc(O)c(O)c1O)c1cc(O)c(O)c(O)c1	99%
CC(=O)O[C@@H]1C[C@@]2(C)[C@H](c3ccoc3)C[C@H]3O[C@]32[C@]2(C)C(=O)C(O)=C3C(C)(C)C(=O)C=C[C@]3(C)C12 (some centres unmarked)	104%
CC(=O)Nc1ccccc1	112%
CCCc1ncc(C[n+]2ccccc2C)c(N)n1.Cl.[Cl-]	87%
COc1ccc2[nH]cc(CCN)c2c1.Cl	120%

— article PMC6664820, “Novel natural and synthetic inhibitors of solute carriers SGLT1 and SGLT2” (Pharmacology Research & Perspectives, 2019)
